High-throughput results: PubChem BioAssay, several laboratories
LGR2 antag: inhibitors of bursicon-induced LGR2 CRE-luciferase signal, primary screen, cell-based, HEK293, CRE-luciferase reporter, bursicon stimulation; Drosophila bursicon receptor LGR2 (rickets); bursicon-stimulated, 4 h; inhibition, % at 9.99 µM; hit rate 0.35% among 380,000;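 active = drop in luminescence signal, shown as inhibition above about 50% in the replicate tests, limit read from the data, passing the limit was not always enough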;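 also: agonist challenge used bursicon conditioned medium at about half maximal strength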
CF NFkB block: inhibitors of PAF-induced NF-kB signaling, primary screen, cell-based, GFP fluorescence, uHTS; KKLEB NF-kB-GFP reporter, GFP fluorescence overnight; inhibition, % at 5 µM; hit rate 0.86% among 360,000; AID 588850, 2011;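 active = at least 50% inhibition at 5 µM, scaled per plate between neutral and stimulator controls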;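 also: PAF is a Pseudomonas aeruginosa culture filtrate used as stimulus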
KKLEB cytotox: cytotoxicity in KKLEB CF airway cells, primary screen, cytotoxicity control for CF NF-kB inhibitor project, cell-based, uHTS, fluorescence assay plates | AID 602141, 2011 | hit rate 0.36% among 360,000 | activity change (cytotoxicity), % at 5 µM | KKLEB CF airway cells viability, ATPlite luminescence, overnight; active compounds read low; cells stimulated with P. aeruginosa culture filtrate;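 active = corrected activity change at or below -50% at 5 µM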
HSP90 inh: HSP90 inhibitors, primary screen, cell lysate, luminescence | Heat shock protein HSP 90 (rabbit reticulocyte lysate; luciferase refolding) | Rabbit reticulocyte lysate, luciferase refolding luminescence, 3 h | inhibition, % at 5.6 µM | hit rate 0.91% among 290,000 | AID 1789, 2009;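 active = inhibition above the screen-wide mean plus 3 SD, computed separately per campaign, cut at about 16% in these data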;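 also: inhibitors lower the luminescence because luciferase stays unfolded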
Peg3 promoter: Peg3 promoter-driven luciferase inhibitors, primary screen, cell-based, HeLa, luciferase luminescence; HeLa PEG-Prom luciferase reporter, overnight; inhibition, % at 20 µM; hit rate 1.7% among 360,000; AID 588405, 2011;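 active = inhibition of at least 50% at 20 µM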
Mdm2-MdmX inh: inhibitors of human Mdm2-MdmX association, primary screen, cell-based, luminescence, split luciferase, SaOS-2, uHTS | Protein Mdm4 (Homo sapiens) + E3 ubiquitin-protein ligase Mdm2 (Homo sapiens), … | SaOS-2 split-luciferase Mdm2/MdmX complementation | inhibition, % at 8 µM | hit rate 3% among 330,000;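 active = inhibition of at least 50% at 8 µM in the primary screen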
Target sequence (O15151 whole entry, looked up): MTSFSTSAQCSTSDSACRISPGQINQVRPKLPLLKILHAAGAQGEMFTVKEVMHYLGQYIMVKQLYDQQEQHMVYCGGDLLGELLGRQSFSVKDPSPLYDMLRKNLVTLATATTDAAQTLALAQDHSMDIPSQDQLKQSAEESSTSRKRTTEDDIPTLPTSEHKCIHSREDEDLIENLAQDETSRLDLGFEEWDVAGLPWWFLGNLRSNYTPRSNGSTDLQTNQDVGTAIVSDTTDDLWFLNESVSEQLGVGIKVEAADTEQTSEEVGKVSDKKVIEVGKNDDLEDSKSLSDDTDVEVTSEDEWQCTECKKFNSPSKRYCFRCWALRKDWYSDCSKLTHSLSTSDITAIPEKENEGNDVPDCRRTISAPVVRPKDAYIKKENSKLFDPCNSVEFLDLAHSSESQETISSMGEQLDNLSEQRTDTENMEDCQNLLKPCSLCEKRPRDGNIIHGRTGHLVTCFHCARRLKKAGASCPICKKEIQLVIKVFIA
Target sequence (Q00987 whole entry, looked up): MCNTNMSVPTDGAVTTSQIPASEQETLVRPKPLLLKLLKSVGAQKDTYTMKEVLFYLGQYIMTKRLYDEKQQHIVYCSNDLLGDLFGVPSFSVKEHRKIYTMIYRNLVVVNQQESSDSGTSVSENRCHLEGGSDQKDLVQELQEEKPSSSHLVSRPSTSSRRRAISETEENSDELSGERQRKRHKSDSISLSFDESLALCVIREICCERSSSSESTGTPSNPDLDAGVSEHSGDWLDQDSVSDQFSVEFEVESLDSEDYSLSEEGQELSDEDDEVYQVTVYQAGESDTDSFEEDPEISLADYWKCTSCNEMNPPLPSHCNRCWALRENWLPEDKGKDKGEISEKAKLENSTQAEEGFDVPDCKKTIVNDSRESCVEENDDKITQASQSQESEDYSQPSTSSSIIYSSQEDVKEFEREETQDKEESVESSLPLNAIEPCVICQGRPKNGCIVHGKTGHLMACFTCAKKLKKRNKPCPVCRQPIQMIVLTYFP
Mdm2 MdmX conf: Mdm2-MdmX complex disruptors, retested hits, confirmation, luminescence, single concentration. shares compounds with Mdm2-MdmX inh. Mdm2-MdmX binding, luminescent assay. inhibition, % at 8 µM. hit rate 55% among 10,000. AID 489028, 2010; in the data active = inhibition above about 40%
FLuc counter: full-length luciferase signal inhibition, confirmation, counter-screen for Mdm2/MdmX interaction inhibitor project, cell-based, single concentration, SaOS-2; shares compounds with Mdm2-MdmX inh; SaOS-2 full-length luciferase counterscreen, luminescence; inhibition, % at 8 µM; hit rate 77% among 6,200;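 active = mean inhibition at 8 µM reaching about 37%, which flags the compound as non-specific, limit read from the data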;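 also: p53-null SaOS-2 cells with luciferase driven by a doxycycline-inducible promoter; compound on cells about two nights before reading with doxycycline added after day one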
A number is an active result; – = inactive; ? = inconclusive; · = no result shown. An excerpt weighted towards active compounds, which were near 3.6% of everything screened.

SMILES	LGR2 antag	CF NFkB block	KKLEB cytotox	HSP90 inh	Peg3 promoter	Mdm2-MdmX inh	Mdm2 MdmX conf	FLuc counter
COc1ccc(NC(=O)Cc2ccccc2)cn1	–	–	–	–	–	–	·	·
C[C@@H]1CN([C@@H](C)CO)C(=O)Cc2cc(NC(=O)Nc3ccccc3)ccc2O[C@H]1CN(C)C(=O)Nc1cccc2ccccc12	–	·	·	·	·	·	·	·
O=C(Nc1ccc(F)cc1)N[C@@H]1CC[C@@H](CCn2cc(-c3ccccc3F)nn2)O[C@@H]1CO	–	·	·	·	·	·	·	·
CCCC#Cc1cnc2c(c1)C(=O)N([C@H](C)CO)C[C@H](C)[C@H](CN(C)C(=O)Nc1cccc(F)c1)O2	–	·	·	·	·	·	·	·
O=c1cc(-c2ccccc2)[nH]n1-c1nc2ccccc2[nH]1	·	–	–	–	–	95	–	·
CNC(=O)c1ccc(-c2sc3nc(N4CCOCC4)c4c(c3c2N)CC(C)(C)OC4)o1	·	–	–	–	–	61	–	·
COc1ccc(-c2ccc3c(c2)S(=O)(=O)c2cccc(C(=O)NCc4cc(C)oc4C(F)(F)F)c2C3=O)cc1OC	·	–	–	·	–	–	·	·
Cc1ccc(S(=O)(=O)N(C)C[C@H]2OCCCC[C@@H](C)Oc3ccc(NS(=O)(=O)c4ccc(F)cc4)cc3C(=O)N([C@@H](C)CO)C[C@H]2C)cc1	–	·	·	·	·	·	·	·
Cc1ccc(/C=C/c2ccc3cccc(O)c3n2)s1	–	–	–	–	–	–	·	·
Oc1cc(Nc2cccnc2)cc2cccnc12	–	–	–	·	–	66.3	–	·
O=C(CSc1nnnn1-c1ccccc1)Nc1ncc(Cc2cc(Cl)ccc2Cl)s1	·	–	–	–	–	–	·	·
CCOC(=O)c1ccc(N=C2S/C(=C\c3cc(C)n(-c4cccnc4)c3C)C(=O)N2C)cc1	·	–	–	–	–	66.3	–	·
CC(C)c1ccc(O)c(NC(=O)c2ncn[nH]2)c1	–	–	–	–	–	–	·	·
CC1=C(C(=O)Nc2ccccc2)C(c2ccco2)C(C#N)=C(SCC(=O)Nc2cccc(C)c2C)N1 (stereo unspecified)	–	–	–	–	–	69.2	42.4	79.3
O=C(Nc1ccccc1[N+](=O)[O-])c1cc2ccccc2nc1Cl	–	–	–	–	–	63.6	–	·
CCc1c(C)sc(NC(=O)CSc2nc3c(c(C(F)(F)F)n2)CCc2ccccc2-3)c1C#N	–	–	–	–	–	74.9	–	·
CCOc1ccc(Br)cc1C1=CC(=O)C[C@H](c2ccc(OC)cc2)C1	–	–	–	·	–	55.1	47.6	48.4
CNC[C@H]1OCCCC[C@H](C)Oc2ccc(NC(=O)Nc3c(C)noc3C)cc2C(=O)N([C@@H](C)CO)C[C@@H]1C	–	·	·	·	·	·	·	·
O=C(Nc1ccc(S(=O)(=O)N2CCOCC2)cc1)c1cc(-c2cc(Cl)ccc2O)n[nH]1	?	–	–	–	86	87	79	39
COC(=O)c1cc(=O)n(Cc2ccco2)c(=Nc2ccc(F)c(Cl)c2)s1	·	–	–	–	102.2	100.2	–	65.2
Cc1ccc(S(=O)(=O)Nc2ccc3c(c2)nc(CCN2CCCC2)n3C)cc1	–	–	–	–	–	–	·	·
CC[C@H](C)[C@@H]1NC(=O)[C@H]([C@@H](C)CC)NC(=O)[C@@H](CC(C)C)NC(=O)[C@H](Cc2ccccc2)NC(=O)[C@H](Cc2ccccc2)NC(=O)[C@@H]2CCCN2C(=O)[C@@H]2CCCN2C(=O)[C@H](C(C)C)NC(=O)[C@H](CC(C)C)NC1=O	·	–	–	·	–	51.6	–	·
CO[C@@H]1CN(C)C(=O)c2ccc(NC(=O)CC(F)(F)F)cc2OC[C@H](C)N(C(C)=O)C[C@@H]1C	–	·	·	·	·	·	·	·
COc1ccc(-c2cc(C(=O)Nc3c(C)nn(Cc4ccccc4)c3C)no2)cc1	–	–	–	–	–	62.9	–	·
C[C@@H]1CN([C@H](C)CO)C(=O)c2cccc(NS(=O)(=O)c3ccc(F)cc3)c2O[C@@H]1CN(C)S(C)(=O)=O	–	·	·	·	·	·	·	·
SMILES	LGR2 antag	CF NFkB block	KKLEB cytotox	HSP90 inh	Peg3 promoter	Mdm2-MdmX inh	Mdm2 MdmX conf	FLuc counter
C[C@H]1CCCCO[C@@H](CN(C)C(=O)Nc2ccc3c(c2)OCO3)[C@@H](C)CN([C@@H](C)CO)C(=O)c2cc(NC(=O)c3ccccc3)ccc2O1	–	·	·	·	·	·	·	·
COc1ccc(S(=O)(=O)N(C)C[C@@H]2Oc3c(NC(=O)Nc4cccc5ccccc45)cccc3C(=O)N([C@@H](C)CO)C[C@@H]2C)cc1	–	·	·	·	·	·	·	·
CC(C)CCC[C@@H](C)[C@H]1CC[C@H]2[C@@H]3C(=O)C=C4C[C@@H](O)CC[C@]4(C)[C@H]3CC[C@]12C	·	–	–	·	–	–	·	·
Oc1ccccc1Nc1nc(NCc2ccccc2)c2ccccc2n1	–	–	–	–	–	83.4	–	·
COc1ccccc1NC(=O)N1CCC(c2nc3cc(C)c(C)cc3[nH]2)CC1	·	–	–	–	–	56.7	69.7	72.3
COc1ccc(NC(=O)Nc2cccc3c2O[C@@H](CN(C)Cc2ccc(-c4ccccc4)cc2)[C@H](C)CN([C@@H](C)CO)C3=O)cc1	–	·	·	·	·	·	·	·
CCc1ccc(-c2cc(C)no2)cc1S(=O)(=O)N1CCN(c2ccccc2)CC1	–	–	–	–	–	59.5	43.1	46.6
C[C@H]1CN([C@@H](C)CO)C(=O)Cc2cc(NC(=O)Cc3ccccc3)ccc2O[C@@H]1CN(C)CC1CCCCC1	–	·	·	·	·	·	·	·
Cn1nc(-c2ccc(Cl)cc2)c2cc(C(=O)NC3CC3)sc21	–	–	–	–	–	58.9	–	·
COc1cc(C2CC(c3cccs3)=NN2C(=O)CCl)ccc1OC(F)F (stereo unspecified)	–	104.2	-88.4	–	109.0	99.3	99.5	50.9
CC(C)c1cc(C(=O)NC2CCCc3c2cnn3-c2ccccc2F)no1 (stereo unspecified)	–	–	–	–	–	89.7	76.7	–
O=C(C(c1ccccc1)N1CCOCC1)N1CCOCC1 (stereo unspecified)	–	–	–	–	–	–	·	·
COc1ccc(S(=O)(=O)Nc2cccc3c2O[C@@H](CN(C)S(=O)(=O)c2cn(C)cn2)[C@H](C)CN([C@@H](C)CO)C3=O)cc1	–	·	·	·	·	·	·	·
COC(=O)c1cc(=O)n(Cc2ccc3c(c2)OCO3)c(=Nc2ccccc2)s1	–	–	–	–	–	–	·	·
Cc1cc2nc(NCCCO)n(CC(=O)c3cc(C(C)(C)C)c(O)c(C(C)(C)C)c3)c2cc1C	–	–	–	·	94.3	97.9	63.5	41.0
COc1ccc(/C=C2/Sc3ccc(C(=O)NCCN4CCCCCC4)cc3NC2=O)cc1	–	–	–	–	105	100	88	–
O=C(CC1C[C@H](C(=O)N2CCCCC2)[C@@]2(CCc3ccccc3)c3[nH]c4ccccc4c3CCN2C1=O)NCc1ccco1 (stereo partly specified)	–	–	–	·	–	51.6	–	·
